Each structure is given as a SMILES string. Values without a mark were called inactive.

One experiment relates to Mel-DCC-11. The experiment is described as follows: cell viability relative to DMSO control (fraction of DMSO control); higher = less cytotoxic, active = 0.5 or less. The following applies: 1 µM; 120 h. In a few lines:
(§1)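 The screen used 384-well plates acoustically pre-spotted with 315 approved anti-cancer drugs from TargetMol, each at 1 µM in duplicate. Into each well went 40 µl of cells, 2500 NHEM-hTERT immortalized melanocytes or 1500 of patient-derived Mel-DCC-11 or its resistant subline Mel-DCC-11-R, and plates were kept 120 h, with the subline also tested alongside 8 µM of its selecting drug. Readout was by ATPlite 1step luminescence. Viability values were normalised to vehicle-treated controls and averaged between duplicates.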

Another experiment deals with NHEM-hTERT. The description is as above. The following applies: 1 µM; 120 h. The essentials:
as §1

In a further experiment the test system is Mel-DCC-11-R. The experiment is described as follows: cell viability relative to DMSO control (fraction of DMSO control); higher = less cytotoxic, active = 0.8 or less. The following applies: 1 µM, 120 h. In a few lines: as §1

On to `O=c1cc(-c2ccc(O)cc2)oc2cc(O)cc(O)c12` [Apigenin], for which the cell viability with Mel-DCC-11 is 1.07; with NHEM-hTERT, 1.09; with Mel-DCC-11-R (vemurafenib co-treatment 0 µM), 0.972; in the experiment on Mel-DCC-11-R (vemurafenib co-treatment 8 µM) it was 0.991.
For the molecule `CC(=O)O[C@@]12CO[C@@H]1C[C@H](O)[C@@]1(C)C(=O)[C@H](O)C3=C(C)[C@@H](OC(=O)[C@H](O)[C@@H](NC(=O)OC(C)(C)C)c4ccccc4)C[C@@](O)([C@@H](OC(=O)c4ccccc4)[C@H]21)C3(C)C` [Docetaxel], the cell viability in the experiment on Mel-DCC-11 is 0.61; with NHEM-hTERT it was 0.707; in the experiment with Mel-DCC-11-R (vemurafenib co-treatment 0 µM), 1.07; in the experiment on Mel-DCC-11-R (vemurafenib co-treatment 8 µM), 0.609 (active).
With `COc1cccc2c1C(=O)c1c(O)c3c(c(O)c1C2=O)C[C@@](O)(C(C)=O)C[C@@H]3O[C@H]1C[C@H](N)[C@H](O)[C@H](C)O1.Cl` [Daunorubicin hydrochloride], the cell viability in the experiment on Mel-DCC-11 was 0.0325 (active); in the experiment with NHEM-hTERT it was 0.363 (active); in the experiment with Mel-DCC-11-R (vemurafenib co-treatment 0 µM), 0.0677 (active); with Mel-DCC-11-R (vemurafenib co-treatment 8 µM), 0.0387 (active).
For the molecule `Cl.N=C1CCCN1Cc1[nH]c(=O)[nH]c(=O)c1Cl.O=c1[nH]c(=O)n([C@H]2C[C@H](O)[C@@H](CO)O2)cc1C(F)(F)F.O=c1[nH]c(=O)n([C@H]2C[C@H](O)[C@@H](CO)O2)cc1C(F)(F)F`, the cell viability in the experiment with Mel-DCC-11 is 1.27; in the experiment with NHEM-hTERT, 0.967; in the experiment on Mel-DCC-11-R (vemurafenib co-treatment 0 µM), 1.23; in the experiment with Mel-DCC-11-R (vemurafenib co-treatment 8 µM), 1.1.
Take `COc1cc2nccc(Oc3ccc(NC(=O)Nc4cc(C)on4)c(Cl)c3)c2cc1OC` [Tivozanib]: the cell viability in the experiment on Mel-DCC-11 is 1.13; in the experiment on NHEM-hTERT, 1.09; in the experiment with Mel-DCC-11-R (vemurafenib co-treatment 0 µM), 1.08; in the experiment with Mel-DCC-11-R (vemurafenib co-treatment 8 µM), 1.08.
`CN(N=O)C(=O)N[C@@H]1[C@@H](O)[C@H](O)[C@@H](CO)O[C@@H]1O` [Streptozocin]: the cell viability in the experiment on Mel-DCC-11 is 1.17; with NHEM-hTERT, 1.11; in the experiment on Mel-DCC-11-R (vemurafenib co-treatment 0 µM), 0.976; with Mel-DCC-11-R (vemurafenib co-treatment 8 µM) it was 1.1.
As for `CC[C@]1(O)C[C@@H]2C[N@@](CCc3c([nH]c4ccccc34)[C@@](C(=O)OC)(c3cc4c(cc3OC)N(C)[C@H]3[C@@](O)(C(=O)OC)[C@H](OC(C)=O)[C@]5(CC)C=CCN6CC[C@]43[C@@H]65)C2)C1.O=S(=O)(O)O` [Vinblastine sulfate], the cell viability in the experiment with Mel-DCC-11 is 0.428 (active); with NHEM-hTERT, 0.567; in the experiment on Mel-DCC-11-R (vemurafenib co-treatment 0 µM), 0.488 (active); with Mel-DCC-11-R (vemurafenib co-treatment 8 µM), 0.252 (active).
In the case of `CO[C@H]1C[C@@H]2CC[C@@H](C)[C@@](O)(O2)C(=O)C(=O)N2CCCC[C@H]2C(=O)O[C@H]([C@H](C)C[C@@H]2CC[C@@H](OC(=O)C(C)(CO)CO)[C@H](OC)C2)CC(=O)[C@H](C)/C=C(\C)[C@@H](O)[C@@H](OC)C(=O)[C@H](C)C[C@H](C)/C=C/C=C/C=C/1C` [Temsirolimus], the cell viability with Mel-DCC-11 was 1.38; in the experiment on NHEM-hTERT it was 0.758; with Mel-DCC-11-R (vemurafenib co-treatment 0 µM), 1.53; with Mel-DCC-11-R (vemurafenib co-treatment 8 µM) it was 0.786 (active).
On the same counts, the results for `O=C(CCBr)N1CCN(C(=O)CCBr)CC1` [Pipobroman] are 0.709, 0.902, 0.832 and 0.897.
For `CC(C)(CO)c1cc2cc(NC(=O)C3(c4ccc5c(c4)OC(F)(F)O5)CC3)c(F)cc2n1C[C@@H](O)CO`, the cell viability in the experiment on Mel-DCC-11 is 1.01; in the experiment with NHEM-hTERT, 1.06; in the experiment with Mel-DCC-11-R (vemurafenib co-treatment 0 µM) it was 1.18; with Mel-DCC-11-R (vemurafenib co-treatment 8 µM), 1.07.
Regarding `CC1CCC(C(C)C)C(O)C1` (racemic) [DL-Menthol], the cell viability with Mel-DCC-11 was 1.2; with NHEM-hTERT, 0.973; in the experiment on Mel-DCC-11-R (vemurafenib co-treatment 0 µM), 1.07; in the experiment on Mel-DCC-11-R (vemurafenib co-treatment 8 µM), 1.08.
Consider `N#Cc1ccnc(N2C(=O)CC[C@H]2C(=O)N(c2cncc(F)c2)[C@H](C(=O)NC2CC(F)(F)C2)c2ccccc2Cl)c1` [Ivosidenib], for which the cell viability with Mel-DCC-11 was 1.32; with NHEM-hTERT, 1.27; in the experiment on Mel-DCC-11-R (vemurafenib co-treatment 0 µM), 1.25; with Mel-DCC-11-R (vemurafenib co-treatment 8 µM) it was 1.06.
The corresponding values for `Oc1cc(O)cc(/C=C/c2ccc(O)c(O)c2)c1` [Piceatannol] are 0.919, 1.09, 0.982 and 1.
The corresponding values for `O=C(c1cc(Cc2n[nH]c(=O)c3ccccc23)ccc1F)N1CCN(C(=O)C2CC2)CC1` [Olaparib] are 0.809, 0.988, 1.09 and 0.92.
For `CNC(=O)c1ccccc1Sc1ccc2c(/C=C/c3ccccn3)n[nH]c2c1` [Axitinib], the cell viability in the experiment on Mel-DCC-11 was 1.51; in the experiment on NHEM-hTERT, 0.879; in the experiment with Mel-DCC-11-R (vemurafenib co-treatment 0 µM), 0.981; in the experiment on Mel-DCC-11-R (vemurafenib co-treatment 8 µM) it was 1.03.
In the case of `Cl.Cl.O=C1c2c(O)ccc(O)c2C(=O)c2c(NCCNCCO)ccc(NCCNCCO)c21` [Mitoxantrone hydrochloride], the cell viability in the experiment with Mel-DCC-11 is 1.08; in the experiment with NHEM-hTERT it was 0.797; with Mel-DCC-11-R (vemurafenib co-treatment 0 µM), 1.14; with Mel-DCC-11-R (vemurafenib co-treatment 8 µM) it was 0.477 (active).
In the case of `CC=Cc1ccc(OC)cc1` (stereo in doubt) [cis-Anethol], the cell viability was 1.19 in the experiment with Mel-DCC-11, 0.759 with NHEM-hTERT, 1.26 in the experiment on Mel-DCC-11-R (vemurafenib co-treatment 0 µM) and 0.591 (active) in the experiment on Mel-DCC-11-R (vemurafenib co-treatment 8 µM).
`Cc1cn(-c2cc(NC(=O)c3ccc(C)c(Nc4nccc(-c5cnccn5)n4)c3)cc(C(F)(F)F)c2)cn1` [Radotinib]: the cell viability is 0.995 in the experiment on Mel-DCC-11, 1.09 in the experiment with NHEM-hTERT, 1.19 in the experiment with Mel-DCC-11-R (vemurafenib co-treatment 0 µM) and 1.27 in the experiment on Mel-DCC-11-R (vemurafenib co-treatment 8 µM).
As for `Cc1ccc(-c2ncc(Cl)cc2-c2ccc(S(C)(=O)=O)cc2)cn1` [Etoricoxib], the cell viability with Mel-DCC-11 was 1.11; in the experiment with NHEM-hTERT it was 1.17; in the experiment with Mel-DCC-11-R (vemurafenib co-treatment 0 µM), 1.11; in the experiment on Mel-DCC-11-R (vemurafenib co-treatment 8 µM) it was 1.06.
As to `Cc1nc(Nc2ncc(C(=O)Nc3c(C)cccc3Cl)s2)cc(N2CCN(CCO)CC2)n1` [Dasatinib], the cell viability was 1.25 with Mel-DCC-11, 0.513 in the experiment on NHEM-hTERT, 1.59 in the experiment on Mel-DCC-11-R (vemurafenib co-treatment 0 µM) and 1.58 in the experiment with Mel-DCC-11-R (vemurafenib co-treatment 8 µM).
As for `CNC(=O)c1cc(Oc2ccc(NC(=O)Nc3ccc(Cl)c(C(F)(F)F)c3)cc2)ccn1` [Sorafenib], the cell viability in the experiment on Mel-DCC-11 is 1.46; with NHEM-hTERT, 1.02; in the experiment with Mel-DCC-11-R (vemurafenib co-treatment 0 µM), 0.898; in the experiment on Mel-DCC-11-R (vemurafenib co-treatment 8 µM), 1.2.
As for `COC(=O)N[C@@H](C)CNc1nccc(-c2cn(C(C)C)nc2-c2cc(Cl)cc(NS(C)(=O)=O)c2F)n1` [Encorafenib], the cell viability was 0.236 (active) in the experiment on Mel-DCC-11, 0.972 with NHEM-hTERT, 0.802 with Mel-DCC-11-R (vemurafenib co-treatment 0 µM) and 0.74 (active) in the experiment with Mel-DCC-11-R (vemurafenib co-treatment 8 µM).
The corresponding values for `CCOC(=O)[C@@H](N)Cc1ccc(-c2cc(O[C@H](c3ccc(Cl)cc3-n3ccc(C)n3)C(F)(F)F)nc(N)n2)cc1.O=C(O)CNC(=O)c1ccccc1` [Telotristat Etiprate] are 0.836, 1.04, 1.08 and 1.07.
On to `Cc1cc(Nc2cc(N3CCN(C)CC3)nc(Sc3ccc(NC(=O)C4CC4)cc3)n2)n[nH]1` [Tozasertib], for which the cell viability in the experiment on Mel-DCC-11 was 1.56; in the experiment on NHEM-hTERT, 0.841; in the experiment on Mel-DCC-11-R (vemurafenib co-treatment 0 µM), 1.14; with Mel-DCC-11-R (vemurafenib co-treatment 8 µM), 0.752 (active).
Turning to `C[C@]12CC[C@H](O)CC1=CC[C@@H]1[C@@H]2CC[C@]2(C)C(c3cccnc3)=CC[C@@H]12` [Abiraterone], the cell viability with Mel-DCC-11 is 1.28; in the experiment with NHEM-hTERT it was 0.938; in the experiment on Mel-DCC-11-R (vemurafenib co-treatment 0 µM) it was 1.07; in the experiment on Mel-DCC-11-R (vemurafenib co-treatment 8 µM) it was 1.16.
For `Cn1cnc2c(F)c(Nc3ccc(Br)cc3F)c(C(=O)NOCCO)cc21` [Binimetinib], the cell viability in the experiment with Mel-DCC-11 was 0.195 (active); in the experiment with NHEM-hTERT it was 0.934; with Mel-DCC-11-R (vemurafenib co-treatment 0 µM), 0.664 (active); in the experiment with Mel-DCC-11-R (vemurafenib co-treatment 8 µM) it was 0.406 (active).
On the same counts, the results for `CN(C)N=Nc1[nH]cnc1C(N)=O` [Dacarbazine] are 2.24, 0.982, 1.04 and 1.17.
The corresponding values for `N#CC1(c2ccc(NC(=O)c3cccnc3NCc3ccncc3)cc2)CCCC1` [Apatinib] are 1.03, 0.966, 1.14 and 1.13.
The corresponding values for `CC(C)(C)c1nc(-c2cccc(NS(=O)(=O)c3c(F)cccc3F)c2F)c(-c2ccnc(N)n2)s1` [Dabrafenib] are 0.332 (active), 0.976, 1.03 and 0.894.
On to `O=c1[nH]c(=O)n([C@H]2C[C@H](O)[C@@H](CO)O2)cc1/C=C/Br` [Brivudine], for which the cell viability in the experiment with Mel-DCC-11 is 0.776; in the experiment with NHEM-hTERT, 1.08; in the experiment with Mel-DCC-11-R (vemurafenib co-treatment 0 µM), 0.809; with Mel-DCC-11-R (vemurafenib co-treatment 8 µM), 1.12.
The corresponding values for `Cn1nnc2c(C(N)=O)ncn2c1=O` [Temozolomide] are 0.893, 1.01, 0.884 and 0.874.
For the molecule `COc1cc2nccc(Oc3ccc(NC(=O)C4(C(=O)Nc5ccc(F)cc5)CC4)cc3)c2cc1OC.O=C(O)C[C@H](O)C(=O)O`, the cell viability is 0.93 in the experiment with Mel-DCC-11, 0.932 in the experiment on NHEM-hTERT, 1.05 in the experiment with Mel-DCC-11-R (vemurafenib co-treatment 0 µM) and 0.365 (active) with Mel-DCC-11-R (vemurafenib co-treatment 8 µM).
In the case of `CC(C)C[C@H](NC(=O)[C@H](CCc1ccccc1)NC(=O)CN1CCOCC1)C(=O)N[C@@H](Cc1ccccc1)C(=O)N[C@@H](CC(C)C)C(=O)[C@@]1(C)CO1` [Carfilzomib], the cell viability in the experiment on Mel-DCC-11 is 0.0151 (active); in the experiment with NHEM-hTERT it was 0.0167 (active); in the experiment with Mel-DCC-11-R (vemurafenib co-treatment 0 µM), 0.0186 (active); in the experiment with Mel-DCC-11-R (vemurafenib co-treatment 8 µM) it was 0.018 (active).
Consider `CCOC(=O)c1ccc(C#Cc2ccc3c(c2)C(C)(C)CCS3)nc1` [Tazarotene], for which the cell viability in the experiment on Mel-DCC-11 was 1.1; in the experiment with NHEM-hTERT it was 1.16; with Mel-DCC-11-R (vemurafenib co-treatment 0 µM), 1.09; in the experiment with Mel-DCC-11-R (vemurafenib co-treatment 8 µM), 1.23.

(Values after the supplement of paper PMC12808144.)
